# Assay results from PubChem BioAssay (NCATS).
# Several values for one entry are separate records, joined by “and”; a condition that tells them apart may be missing. Equal entries are not always repeated. Values without a mark were called inactive. Records with an inconclusive call do not appear. Entries that show only a call come without a potency. Activity calls are given as the source filed them. Unless noted, calls come from the whole dose curve; as a rule, active = well fitted curve in the direction sought with a large enough effect; inconclusive = small, poorly fitted or top-dose-only effect, or another doubt; inactive = no such curve, though single readings can be large; an effect the other way counts as inactive or inconclusive.
# Columns and labels:
# [1] = target: Luciferin 4-monooxygenase (Photinus pyralis) (UniProt P08659); experiment: Biochemical firefly luciferase enzyme assay for NPC (AID 624030); note: nearly all actives have a fitted effect of over 70% in size; note: potency is the fitted concentration of half-maximal effect
# Chain of Luciferin 4-monooxygenase (Photinus pyralis) (P08659 whole entry, looked up): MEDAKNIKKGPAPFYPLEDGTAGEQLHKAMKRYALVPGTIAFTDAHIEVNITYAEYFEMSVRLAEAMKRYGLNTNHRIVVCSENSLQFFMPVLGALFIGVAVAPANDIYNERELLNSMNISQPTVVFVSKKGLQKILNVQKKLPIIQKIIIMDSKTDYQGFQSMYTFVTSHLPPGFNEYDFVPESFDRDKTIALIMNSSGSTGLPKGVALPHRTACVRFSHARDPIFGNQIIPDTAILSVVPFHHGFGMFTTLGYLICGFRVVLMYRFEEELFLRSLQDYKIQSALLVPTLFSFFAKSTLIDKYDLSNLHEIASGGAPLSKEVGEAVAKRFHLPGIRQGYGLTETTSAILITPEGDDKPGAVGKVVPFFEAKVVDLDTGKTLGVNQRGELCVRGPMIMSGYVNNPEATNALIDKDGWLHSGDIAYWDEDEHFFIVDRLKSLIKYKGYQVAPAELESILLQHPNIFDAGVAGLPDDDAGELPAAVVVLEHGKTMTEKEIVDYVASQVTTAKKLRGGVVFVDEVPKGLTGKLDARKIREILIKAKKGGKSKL
# How it was run: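 Direct inhibition of firefly luciferase enzyme (10 nM final, 50 mM Tris Acetate) assessed by luminescence within 5 minutes. Percent activity scaled between DMSO and PTC124 positive control, with concentration-effect curves classified by fit quality and response.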
# [2] = S16 Schwann cell viability assay (CellTiter-Glo assay) (AID 624031); note: nearly all actives have a fitted effect of over 70% in size; note: potency is the fitted concentration of half-maximal effect
# How it was run: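 Rat S16 Schwann cells without reporter constructs received compound or DMSO for 24 h at 37 °C under 5% CO2. Cellular ATP was then quantified by CellTiter-Glo luminescence, with vehicle wells defined as 0% activity and cell-free wells as reference.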
# [3] = S16 Schwann cell PMP22 intronic element firefly luciferase assay (AID 624032); note: nearly all actives have a fitted effect of over 30% in size; note: potency is the fitted concentration of half-maximal effect
# How it was run: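 Luciferase reporter of PMP22 intronic-element expression in stably transfected S16 rat Schwann cells, read by ONE-Glo luminescence after 24 h compound exposure at 37 C. Activity scaled between DMSO (0%) and positive-control PTC124; concentration-effect curves quality-classified.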
# [4] = S16 Schwann cell PMP22 intronic element beta-lactamase assay (AID 624044; calls by dose curve; note: nearly all actives have a fitted effect of over 15% in size; note: potency is the fitted concentration of half-maximal effect)
# How it was run: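 Rat S16 Schwann cells with beta-Lac driven by a PMP22 intronic element, compound-treated 24 h at 37 °C. LiveBLAzer FRET B/G read: 460 nm normalized to potassium clavulanate vs DMSO; 535 nm FRET as viability; concentration-effect curves classified.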
# [5] = qHTS assay for small molecule agonists of the antioxidant response element (ARE) signaling pathway (AID 651741; active = well fitted activation curve with a large enough effect in the signal ratio; the % refers to the signal ratio; note: potency is the fitted concentration of half-maximal effect)
# How it was run: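 Seeding 2,000 ARE-bla HepG2 cells per well preceded a 5 h incubation at 37 C/5% CO2 and a 16 h compound exposure at 37 C. Beta-lactamase reporter activity was then quantified by fluorescence after 2 h with LiveBLAzer B/G FRET substrate.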
# [6] = qHTS assay for small molecule activators of the p53 signaling pathway (AID 651743; active = well fitted activation curve with a large enough effect in the signal ratio, not every such curve was filed as active; the % refers to the signal ratio; note: series mostly up to about 92 µM); settings: HCT-116 p53RE-bla, beta-lactamase FRET ratio, 16 h; activation: hits give high values
# How it was run: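 Screen for p53 pathway agonists uses stably transfected p53RE-bla HCT-116 cells, 4,000 per well, treated 16 h at 37 C with compounds in DMSO.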
# [7] = qHTS assay for small molecule disruptors of the mitochondrial membrane potential - 5 hr assay (AID 651755; calls by dose curve; note: nearly all actives have a fitted effect of over 40% in size)
# How it was run: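 HepG2, 2,000 cells/well, overnight attach; cpd or DMSO 5 hr, 37C/5% CO2; Mito-MPS 30 min 37C; fluor 490/535 + 540/590 nm.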
# [8] = qHTS assay for environmental chemicals that activate the Aryl hydrocarbon Receptor (AhR) signaling pathway (AID 651777); settings: 1A2-DRE human hepatoma cells, luciferase, 24 h; activation: hits give high values; note: nearly all actives have a fitted effect of over 15% in size
# How it was run: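 Measured luciferase activity, read 30 min after One-Glo addition at room temperature, from human hepatoma cells bearing a dioxin response element–CYP1A2 promoter reporter and exposed to compound for 24 hr at 37 C.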
# [9] = target: Peroxisome proliferator-activated receptor alpha (Homo sapiens) (UniProt Q07869); experiment: qHTS assay for small molecule agonists of the peroxisome proliferator-activated receptor alpha (PPARalpha) signaling pathway (AID 651778); settings: PathHunter PPARalpha complementation, chemiluminescence, 6 h; hits give high values
# Chain of Peroxisome proliferator-activated receptor alpha (Homo sapiens) (Q07869 whole entry, looked up): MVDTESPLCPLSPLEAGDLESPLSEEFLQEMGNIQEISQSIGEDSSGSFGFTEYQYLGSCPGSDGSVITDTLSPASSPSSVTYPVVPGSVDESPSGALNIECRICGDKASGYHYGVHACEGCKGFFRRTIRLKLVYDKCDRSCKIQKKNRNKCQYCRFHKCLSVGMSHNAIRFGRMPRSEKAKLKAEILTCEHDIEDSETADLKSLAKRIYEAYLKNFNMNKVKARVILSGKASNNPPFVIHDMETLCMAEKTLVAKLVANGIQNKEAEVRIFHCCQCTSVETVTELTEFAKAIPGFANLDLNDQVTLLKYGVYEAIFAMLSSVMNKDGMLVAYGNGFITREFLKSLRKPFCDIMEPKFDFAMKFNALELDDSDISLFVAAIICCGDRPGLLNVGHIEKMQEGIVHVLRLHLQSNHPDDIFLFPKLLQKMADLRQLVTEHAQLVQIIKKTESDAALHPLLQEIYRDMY
# How it was run: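 Chemiluminescence from complemented enzyme reported PPARalpha activation in cells after 6 hr of compound treatment at 37 C. The detection reagent was incubated for 60 min at room temperature, and compounds were scored as agonists.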
# [10] = target: Nuclear receptor ROR-gamma (Homo sapiens) (UniProt P51449); experiment: qHTS assay for small molecule antagonists of the retinoid-related orphan receptor gamma (ROR-gamma) signaling pathway (AID 651802); note: nearly all actives have a fitted effect of over 60% in size; note: potency is the fitted concentration of half-maximal effect
# Chain of Nuclear receptor ROR-gamma (Homo sapiens) (P51449 whole entry, looked up): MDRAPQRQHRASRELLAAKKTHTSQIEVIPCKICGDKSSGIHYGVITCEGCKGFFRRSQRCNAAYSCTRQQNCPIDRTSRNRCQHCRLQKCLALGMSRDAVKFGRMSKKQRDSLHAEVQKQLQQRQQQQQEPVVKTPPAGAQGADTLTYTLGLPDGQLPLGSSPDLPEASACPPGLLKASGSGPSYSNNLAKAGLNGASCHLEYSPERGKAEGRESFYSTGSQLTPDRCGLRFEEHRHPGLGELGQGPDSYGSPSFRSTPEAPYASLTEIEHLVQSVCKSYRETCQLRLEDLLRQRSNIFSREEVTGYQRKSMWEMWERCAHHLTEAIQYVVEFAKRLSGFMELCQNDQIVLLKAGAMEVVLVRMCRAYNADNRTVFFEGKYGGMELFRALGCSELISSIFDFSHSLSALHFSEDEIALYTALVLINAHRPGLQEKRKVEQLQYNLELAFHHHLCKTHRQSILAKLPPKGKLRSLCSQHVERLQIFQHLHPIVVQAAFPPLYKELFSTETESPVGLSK
# How it was run: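 Antagonism is scored as a fall in luminescence from a RORE-luciferase reporter in CHO cells expressing ROR under a TET-inducible promoter, measured 16hr after doxycycline induction in the presence of compound.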
# [11] = qHTS assay for small molecule disruptors of the mitochondrial membrane potential - 1 hr assay (AID 651754; calls by dose curve; note: nearly all actives have a fitted effect of over 35% in size)
# How it was run: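 Steps: seed HepG2 cells and let attach overnight; pin-transfer compound or vehicle; incubate 1 hr at 37C; add Mito-MPS dye for 30 min; read two-channel fluorescence for monomer and aggregate forms.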
# [12] = target: Tumor necrosis factor (Homo sapiens) (UniProt P01375); experiment: qHTS assay to identify small molecules that stimulate Tumor Necrosis Factor-alpha (TNF-alpha) secretion (AID 651757; active = well fitted curve in the direction sought with a large enough effect in the signal ratio; the % refers to the signal ratio)
# Chain of Tumor necrosis factor (Homo sapiens) (P01375 whole entry, looked up): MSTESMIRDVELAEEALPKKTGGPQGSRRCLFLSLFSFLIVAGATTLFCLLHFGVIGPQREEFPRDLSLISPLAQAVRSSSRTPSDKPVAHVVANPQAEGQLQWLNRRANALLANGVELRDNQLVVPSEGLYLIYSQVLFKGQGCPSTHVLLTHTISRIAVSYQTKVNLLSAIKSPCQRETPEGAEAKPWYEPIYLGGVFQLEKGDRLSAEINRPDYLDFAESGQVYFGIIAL
# How it was run: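 Secreted TNF-alpha from compound-treated THP-1 cells (17 hrs, 37 C) was quantified with a homogeneous time-resolved fluorescence antibody assay.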
# [13] = qHTS assay to identify small molecules that stimulate interleukin-8 (IL-8) secretion (AID 651758; active = well fitted activation curve with a large enough effect in the signal ratio; the % refers to the signal ratio)
# How it was run: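 Secreted IL-8 measured by TR-FRET sandwich (cryptate and XL665 antibodies) from THP-1 cells exposed to compound overnight (16 hrs, 37 C).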
# [14] = qHTS assay for small molecule activators of the nuclear factor-kappa B (NF-kB) signaling pathway (AID 651749; active = well fitted activation curve with a large enough effect in the signal ratio; the % refers to the signal ratio; note: series mostly up to about 77 µM); settings: NF-kB-bla ME-180 cells, beta-lactamase FRET ratio, 16 h; hits give high values
# How it was run: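 Stably transfected ME-180 line; NF-kB response element upstream of beta-lactamase. Treatment: compound or DMSO, 16 hr. Detection: fluorescent FRET substrate.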
# [15] = target: Glutaminase kidney isoform, mitochondrial (Homo sapiens) (UniProt O94925); experiment: qHTS for Inhibitors of Glutaminase (GLS): LOPAC Validation (AID 624146);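 note: glutamate product detected by oxidase and peroxidase coupled Amplex red fluorescence gain; series mostly up to about 46 µM; nearly all actives have a fitted effect of over 60% in size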
# Chain of Glutaminase kidney isoform, mitochondrial (Homo sapiens) (O94925 whole entry, looked up, canonical isoform): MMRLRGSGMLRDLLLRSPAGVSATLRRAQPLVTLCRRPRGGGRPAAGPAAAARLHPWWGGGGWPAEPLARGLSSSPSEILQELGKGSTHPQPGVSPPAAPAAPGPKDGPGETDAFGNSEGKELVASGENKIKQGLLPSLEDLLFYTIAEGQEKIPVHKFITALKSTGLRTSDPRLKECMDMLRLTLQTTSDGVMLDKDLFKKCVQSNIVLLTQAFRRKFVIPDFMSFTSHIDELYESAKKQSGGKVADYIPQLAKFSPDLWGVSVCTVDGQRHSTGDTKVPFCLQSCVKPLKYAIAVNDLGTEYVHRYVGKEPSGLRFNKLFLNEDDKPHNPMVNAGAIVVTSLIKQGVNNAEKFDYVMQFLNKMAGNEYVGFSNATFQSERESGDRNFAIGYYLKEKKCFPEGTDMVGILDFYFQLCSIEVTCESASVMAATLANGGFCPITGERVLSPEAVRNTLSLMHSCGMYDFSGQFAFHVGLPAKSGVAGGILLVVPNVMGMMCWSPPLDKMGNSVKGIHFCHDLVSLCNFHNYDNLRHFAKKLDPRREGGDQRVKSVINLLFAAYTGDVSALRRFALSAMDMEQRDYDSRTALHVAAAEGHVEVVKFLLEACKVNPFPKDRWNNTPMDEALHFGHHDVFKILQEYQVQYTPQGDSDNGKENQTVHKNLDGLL
# How it was run: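 hKGA in 45 mM KH2PO4 (pH 8.2), 0.02% Tween-20 with compound, then 1mM L-Glutamine (stock as added) plus glutamate oxidase/HRP/Amplex red coupling mix. Fluorescence read initially and after 30 min at RT; signal change reflects glutamate formation.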
# [16] = qHTS of Trypanosoma Brucei Inhibitors: LOPAC Validation (AID 624147)
# How it was run: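 ADP (130 uM final) triggers the TbPYK reaction after compound addition; incubation is 45 min at room temperature. Kinase-Glo Plus is then added and luminescence imaged. Normalized data are fitted to concentration-effect curves.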
# [17] = target: Glucagon-like peptide 1 receptor (Homo sapiens) (UniProt P43220); experiment: qHTS of GLP-1 Receptor Agonists: LOPAC Validation (AID 624148);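 note: luminescence from a luciferase reporter switched on by cAMP; higher luminescence signal means agonism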
# Chain of Glucagon-like peptide 1 receptor (Homo sapiens) (P43220 whole entry, looked up): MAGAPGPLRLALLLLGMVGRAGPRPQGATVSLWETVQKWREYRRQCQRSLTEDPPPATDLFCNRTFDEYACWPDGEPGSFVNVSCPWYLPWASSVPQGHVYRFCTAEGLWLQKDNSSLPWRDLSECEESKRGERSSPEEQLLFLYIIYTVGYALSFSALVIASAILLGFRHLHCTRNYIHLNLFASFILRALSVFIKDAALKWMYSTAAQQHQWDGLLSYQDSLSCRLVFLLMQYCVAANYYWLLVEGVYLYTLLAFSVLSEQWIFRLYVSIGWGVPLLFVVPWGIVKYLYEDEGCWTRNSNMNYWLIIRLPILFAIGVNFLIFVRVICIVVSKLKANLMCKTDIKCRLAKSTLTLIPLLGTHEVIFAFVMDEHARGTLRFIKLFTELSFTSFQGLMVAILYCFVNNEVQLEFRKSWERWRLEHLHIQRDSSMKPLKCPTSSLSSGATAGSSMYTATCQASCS
# How it was run: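 Agonism scored as increased luciferase luminescence driven by cAMP in HEK293 clones carrying GLP-1R. Cells settled 12 hours, received compound for 4-6 hr at 37 deg C, 5% CO2, and were read after 12 min detection reagent at RT.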
# [18] = qHTS of Nrf2 Activators: LOPAC Validation (AID 624149)
# How it was run: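 ARE reporter activation measured in AREc32 firefly luciferase cells after 24 hr compound exposure; Steady-Glo luminescence.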
# [19] = HTS Assay for Allosteric Antagonists of the Human D2 Dopamine Receptor: Hit Validation in HTRF (AID 624455);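 note: stable D1 dopamine receptor cell line scored for blocking the D1 response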
# How it was run: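 Signal from an HTRF read-out in D1-expressing stable cells gave hit activity as inhibition of the D1 response.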
# [20] = target: Arylsulfatase A (Homo sapiens) (UniProt P15289); experiment: qHTS screen for enhancers of Arylsulfatase A (ASA1): LOPAC Validation Assay (AID 720538)
# Chain of Arylsulfatase A (Homo sapiens) (P15289 whole entry, looked up): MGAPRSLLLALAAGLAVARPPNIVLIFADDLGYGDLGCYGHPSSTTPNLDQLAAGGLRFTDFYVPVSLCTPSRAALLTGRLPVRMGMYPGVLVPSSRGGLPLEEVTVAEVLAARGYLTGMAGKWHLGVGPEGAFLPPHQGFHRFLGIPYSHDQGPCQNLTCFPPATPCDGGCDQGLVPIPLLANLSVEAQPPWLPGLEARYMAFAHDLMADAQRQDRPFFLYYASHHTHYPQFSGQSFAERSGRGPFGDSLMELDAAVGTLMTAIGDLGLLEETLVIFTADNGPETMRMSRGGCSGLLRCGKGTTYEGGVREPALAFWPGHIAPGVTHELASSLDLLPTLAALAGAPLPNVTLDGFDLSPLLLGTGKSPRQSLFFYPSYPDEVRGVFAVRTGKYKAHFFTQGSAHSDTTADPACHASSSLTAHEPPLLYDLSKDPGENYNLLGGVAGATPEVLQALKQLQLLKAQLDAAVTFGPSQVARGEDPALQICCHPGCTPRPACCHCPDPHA
# How it was run: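 Enhancer assay in patient-derived MLD fibroblasts carrying ASA-I179S: 48 h compound exposure at 37 C, then 14 h room-temperature pNCS turnover (0.5 mM final) in lysis buffer. Read by fluorescence at 525/598 nm after NaOH stop.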
smiles,measurement,setting,value
[Cl-].[Cl-].[Hg+2],Potency,[1],12.8 µM (active)
same,Potency,[2],2.56 µM (active)
same,Potency,[3],809 nM (active)
same,Potency,[4],3.16 µM (active)
same,Potency,[5],29.8 µM (active)
same,activation,[6],5.15%
same,Potency,[7],inactive
same,activation,[8],1.68%
same,max response,[9],-13.7%
same,Potency,[10],1.06 µM (active)
O=C(O)C(Cl)(Cl)Cl,Potency,[1],inactive
same,Potency,[2],inactive
same,Potency,[3],inactive
same,Potency,[4],inactive
same,Potency,[5],inactive
same,activation,[6],0.586% and -1.1%
same,Potency,[11],inactive
same,Potency,[7],inactive
same,outcome,[12],inactive
same,Potency,[13],inactive
same,max response,[9],3.26% and -0.682%
same,Potency,[10],inactive
N#CN,Potency,[1],inactive
same,Potency,[2],inactive
same,Potency,[3],inactive
same,Potency,[4],inactive
same,Potency,[5],inactive
same,activation,[14],0.422%
same,activation,[8],1.29%
same,max response,[9],0.0862%
O=S(=O)(O)c1cc(O)ccc1O,Potency,[1],inactive
same,Potency,[2],inactive
same,Potency,[3],inactive
same,Potency,[4],inactive
CC(C)(O)C1C2OC(=O)C1C1(O)CC3OC34C(=O)OC2C14C (configuration not stated),Potency,[1],inactive
same,Potency,[2],inactive
same,Potency,[3],inactive
same,Potency,[4],inactive
O=C(NCNC(=O)NC1C(=O)NC(=O)N1CO)NC1C(=O)NC(=O)N1CO (configuration not stated),Potency,[1],inactive
same,Potency,[2],inactive
same,Potency,[3],inactive
same,Potency,[4],inactive
same,Potency,[5],inactive
same,activation,[6],-1.04%
same,max response,[9],-1.19%
CCCCCCCCOC(=O)c1ccccc1C(=O)OCCCCCCCC,Potency,[1],inactive
same,Potency,[2],inactive
same,Potency,[3],inactive
same,Potency,[4],inactive
same,Potency,[5],inactive
same,activation,[6],1.9% and -2.06%
same,activation,[14],-1.07% and -0.62%
same,Potency,[11],inactive
same,Potency,[7],inactive
same,outcome,[12],inactive
same,activation,[8],-0.0695% and 0.763%
same,max response,[9],0.808% and 0.946%
same,Potency,[10],inactive
CN1c2ccccc2C(NCCCCCCC(=O)O)c2ccc(Cl)cc2S1(=O)=O (configuration not stated),Potency,[1],inactive
same,Potency,[2],inactive
same,Potency,[3],inactive
same,Potency,[4],inactive
CCCC(C)(COC(N)=O)COC(=O)NC1CC1 (configuration not stated),Potency,[1],inactive
same,Potency,[2],inactive
same,Potency,[3],inactive
same,Potency,[4],inactive
CNC(=O)Oc1ccccc1C(=O)Nc1ccccc1,Potency,[1],14.4 µM (active)
same,Potency,[2],inactive
same,Potency,[3],inactive
same,Potency,[4],inactive
O=Cc1ccco1,Potency,[1],inactive
same,Potency,[2],inactive
same,Potency,[3],inactive
same,Potency,[4],inactive
same,Potency,[5],inactive
same,activation,[6],-1.55%
same,activation,[14],-0.614%
same,Potency,[11],inactive
same,Potency,[7],inactive
same,outcome,[12],inactive
same,activation,[8],-0.549%
same,max response,[9],-1.43%
C[N+]1(C)C2CCC1CC(OC(=O)c1c[nH]c3ccccc13)C2 (configuration not stated),Potency,[1],inactive
same,Potency,[2],inactive
same,Potency,[3],inactive
same,Potency,[4],inactive
same,Potency,[15],inactive
same,Potency,[16],inactive
same,outcome,[17],inactive
same,Potency,[18],inactive
same,Potency,[19],inactive
Cc1sc2ccccc2c1CC1=NCCN1,Potency,[1],inactive
same,Potency,[2],inactive
same,Potency,[3],inactive
same,Potency,[4],inactive
same,Potency,[15],inactive
same,Potency,[16],inactive
same,outcome,[17],inactive
same,Potency,[18],inactive
same,Potency,[19],inactive
same,Potency,[20],inactive
CC1CCC(C(C)C)C(OC(=O)c2ccccc2N)C1 (configuration not stated),Potency,[1],inactive
same,Potency,[2],inactive
same,Potency,[3],inactive
same,Potency,[4],inactive
[O]=[Cd],Potency,[1],inactive
same,Potency,[2],inactive
same,Potency,[3],inactive
same,Potency,[4],inactive
same,Potency,[5],inactive
same,activation,[6],1.29%
same,activation,[14],-0.74%
same,Potency,[11],inactive
same,Potency,[7],inactive
same,outcome,[12],inactive
same,activation,[8],0.231%
same,max response,[9],-1.92%
same,Potency,[10],inactive
C=CCN(C1=NCCN1)c1c(Cl)cccc1Cl,Potency,[1],inactive
same,Potency,[2],inactive
same,Potency,[3],inactive
same,Potency,[4],inactive
same,Potency,[15],inactive
same,Potency,[16],inactive
same,outcome,[17],inactive
same,Potency,[18],inactive
same,Potency,[19],inactive
same,Potency,[20],inactive
N#CC1(N2CCCCC2)CCCCC1,Potency,[1],inactive
same,Potency,[2],inactive
same,Potency,[3],inactive
same,Potency,[4],inactive
FC(F)OC(F)(F)C(F)Cl (configuration not stated),Potency,[1],inactive
same,Potency,[2],inactive
same,Potency,[3],inactive
same,Potency,[4],inactive
ClC1C(Cl)C(Cl)C(Cl)C(Cl)C1Cl (configuration not stated),Potency,[1],inactive
same,Potency,[2],inactive
same,Potency,[3],inactive
same,Potency,[4],inactive
same,Potency,[5],inactive
same,activation,[6],-1.74% [middle of 4 runs]
same,activation,[14],-1.15% [middle of 4 runs]
same,activation,[8],1.78% [middle of 4 runs]
same,max response,[9],1.56% [middle of 4 runs]
c1ccc2cc(CC3=NCCN3)ccc2c1,Potency,[1],inactive
same,Potency,[2],inactive
same,Potency,[3],inactive
same,Potency,[4],inactive
same,Potency,[15],inactive
same,Potency,[16],inactive
same,outcome,[17],inactive
same,Potency,[18],inactive
same,Potency,[19],inactive
same,Potency,[20],inactive
CCCCCl,Potency,[1],inactive
same,Potency,[2],inactive
same,Potency,[3],inactive
same,Potency,[4],inactive
same,Potency,[5],inactive
same,activation,[6],-4.24%
same,Potency,[11],inactive
same,Potency,[7],inactive
same,outcome,[12],inactive
same,activation,[8],-0.771%
same,max response,[9],-3.81%
same,Potency,[10],inactive
